Assay outcomes (PubChem BioAssay)
Only a selection was taken, and hits are over-represented in it overall.
Dicer inh = inhibitors of Dicer pre-microRNA processing, primary screen, biochemical, cat-ELCCA, chemiluminescence. actives 6% (n = 47,000). cat-ELCCA pre-miR-21 Dicer processing; hits give high values. AID 1347074, 2019. z-score at 25 µM. Endoribonuclease Dicer (Homo sapiens), Q9UPY3; in the data active = z-score above about 3, passing the limit was not always enough;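 note: plate controls were vehicle for no effect and no enzyme for full effect; higher signal means more uncleaved substrate so more Dicer inhibition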
Active calls of the source: *.

SMILES | Dicer inh
O=C(Cn1cnc2sc3c(c2c1=O)CCCC3)Nc1ccc(F)c(Cl)c1 | 0.1
COc1cccc(CNc2cnc3ccccc3c2)c1O | 4.5*
CCC(OC(=O)CN1C(=O)C(=O)c2ccccc21)C(=O)Nc1sc2c(c1C#N)CCCC2 (configuration not stated) | 0.27
NC(=O)CSc1nc2ccccc2n1CCO | 12
N=C(N)c1ccc(C(F)(F)F)cc1 | -1.4
O=[N+]([O-])c1cccnc1Sc1nnc(-c2cccc(Cl)c2)o1 | 0.03
CC1CN(S(=O)(=O)c2cccc(-c3cn4ccccc4n3)c2)CC(C)O1 (configuration not stated) | -0.73
CCOC(=O)c1ccc2c(c1)C1C=CCC1C(c1ccccc1)N2 (configuration not stated) | -0.56
OC1CC(c2ccccc2)NC2(CCCC2)C1 (configuration not stated) | -0.74
CCN(CC)CCn1c(NCc2cccc(Br)c2)nc2ccccc21 | 3.9*
O=C(O)C1(c2ccccc2)CCOCC1 | 12
COc1ccc(C(=O)NCc2c(-c3ccccc3)noc2C)cc1 | -1.2
Cc1ccc(C)c(Oc2coc3cc(OC(=O)c4ccco4)ccc3c2=O)c1 | 0.42
CCOC(=O)C(=CNc1nc2ccc(C)cc2s1)C(=O)OCC | -0.07
O=C1C(c2cc(Cl)cc(Cl)c2)=C(O)c2ccccc21 | -0.75
Cc1ccc(-c2c3c(=O)n(C)c(=O)n(C)c3cn2-c2ccc(N)cc2)cc1 | -0.53
Nc1cc(=O)[nH]n1C1CCN(c2ccccc2)CC1 | 3.2*
C=CCNC(=O)c1cnn2c(C(F)F)cc(-c3ccccc3)nc12 | 2.2
Cc1ccc(C(C)C)c(OCCN2C(=O)C(=O)c3cc(C)ccc32)c1 | -0.65
Cc1nc(-c2cc(C(C)(C)C)c(O)c(C(C)(C)C)c2)cs1 | 3.3
O=C(CSC1=NC(=O)C(c2ccccc2)C(=O)N1)Nc1nc2ccccc2s1 (configuration not stated) | 3
c1ccc(CCc2nc3ccccc3[nH]2)cc1 | 3.2*
CCOC(=O)c1c(NC(=S)N2CCCCC2)sc2c1CCN(C(=O)OCC)C2 | -2
COC(=O)CSc1nccc(-c2ccc3c(c2)CCC(C)(C)O3)n1 | 0.48
CC(=O)NNc1ncnc2cc(-c3ccc(C(C)(C)C)cc3)sc12 | -0.05
SMILES | Dicer inh
O=c1oc(-c2ccc(Cl)cc2)nc2ccccc12 | 0.2
CCOC(=O)c1nnn(-c2nonc2N)c1CN(C)C | -0.78
CCOc1ccc(C2c3c(oc4ccccc4c3=O)C(=O)N2c2nccs2)cc1OCC (configuration not stated) | 0.1
Cc1ccc(-c2nc(NCCCN(C)C)c3ccccc3n2)cc1 | 7.8
FC(F)(F)c1ccc(-c2nnc(SCc3c(Cl)cccc3Cl)s2)nc1 | -0.24
Fc1cccc(CN2CCN(C3CCCCC3)CC2)c1 | 2
Cc1cc(C)n2ncc(/C(N)=N/OC(=O)c3ccccc3Cl)c2n1 | -3.8
Cc1ccc2c(c1)C(C)(c1ccccc1)CC(C)(C)N2C(=O)CSc1nncn1C (configuration not stated) | 5.6*
Cc1cc(C)c2cc(C(=O)Nc3ccc(Br)c(C)n3)[nH]c2c1 | -3.1
COC(=O)c1noc(-c2ccc(F)cc2)n1 | -0.21
Cc1cc(C)c(C#N)c(N2CCN(c3ccccc3)CC2)n1 | 3.2*
N#C/C(=C1/SC=C(c2ccc(Cl)cc2)N1c1ccccc1)c1nc2ccccc2[nH]1 | 8.7
C/C(=N\NC(=O)c1ccccc1)c1ccccc1O | 2.2
CSc1cc(C(F)(F)F)c(C(=O)Nc2cccc(C)c2C)cn1 | 1.8
COc1ccc(Cc2nnc(SCc3ccc(Cl)cc3)o2)cc1 | 1.9
CS(=O)(=O)N1CCN(CC(O)Cn2c3ccccc3c3ccccc32)CC1 (configuration not stated) | 1.4
COC(=O)CN1C(=O)C(=O)c2ccccc21 | -1.6
CN(C)c1ccc(-c2n[nH]c(=O)c3ccccc23)cc1[N+](=O)[O-] | 1.4
Oc1ccccc1-c1ccnc2cc(-c3ccccc3)nn12 | 4.4*
COc1ccc(-c2cnc(NCc3cc(Br)ccc3F)n2C)cc1 | -1.2
Nc1cccc(CCc2nc3cc4ccccc4cc3[nH]2)c1 | 6.9*
CCOC(=O)C1(CC(=O)c2ccc(F)cc2)C(=O)Oc2ccccc2C1c1ccccc1 (configuration not stated) | 2.9
O=C(Nc1ccc(F)c(Cl)c1)Oc1ccccc1 | 0.75
C#CC1(NC(=S)NC2CC(C)CC(C)(C)C2)CCCCC1 (configuration not stated) | -1.9
Cc1cc(Sc2ccc(C(F)(F)F)cc2[N+](=O)[O-])c(Cl)cc1Cl | -0.53
COc1cc2c(C)[nH]c(=O)c([N+](=O)[O-])c2cc1OC | -1.7
CN=C1SC(CC(=O)O)C(=O)N1C (configuration not stated) | 20*
CSc1scc(Cl)c1S(=O)(=O)C(C)C | 14*
